# In the supplement of paper PMC8728848:
# This excerpt belongs to a sample that is enriched for the strongest signals.
# B1: LSectin (Mus musculus), Q8BNX1 (protein)
# chain: MNTGEYNKLGSAIEEVSRGQLGRWECYKQRLFFLVLALLVATVLWALILSTLLSSASSKLRVLLSHQDLLRTNASEQKMTLSSLKDDIGACRNCCSVTKAQLQTTLAEFKDIQAKLMEQESILKELQERVTQDLAKASRDRENIRSELFQALEAVKRQNSSCEQCPPSWLPFQGSCYYFSETQATWDTAQSYCGGQGAHLVIVRGLNEQGFLSQHTRGRGYWLGLRAVRHLNKIQGYRWVDGASLNFSHWNSGEPNDSRGHEDCIMMLHSGLWNDAPCTNERDGWICEKRSSCY
# Key:
# Experiment in all cases: glycan array binding signal (z-score within array); higher = stronger binding
# Details in all cases: glycan notation: IUPAC condensed, linker removed
# [1] = biological target: Fuc(a1-2)Gal(b1-3)GlcNAc(b1-2)Man(a1-3)[Fuc(a1-2)Gal(b1-3)GlcNAc(b1-2)Man(a1-6)]Man(b1-4)GlcNAc(b1-4)GlcNAc
# Procedure, shortened: (§1)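 Glycan array data were curated from 3228 arrays in the Consortium for Functional Glycomics database and kept only where the protein sequence was available. Glycan names were converted to IUPAC-condensed notation, and columns mapping to the same glycan were averaged. The binding signal is a within-array Z-score, averaged across arrays of the same protein sequence at different concentrations or buffers and across linkers. Negative Z-scores can be read as non-binding.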
# [2] = biological target: Fuc(a1-2)Gal(b1-3)GlcNAc(b1-3)[Fuc(a1-3)[Gal(b1-4)]GlcNAc(b1-6)]Gal(b1-4)Glc
# Procedure, shortened: as §1
# [3] = biological target: Fuc(a1-2)Gal(b1-3)GlcNAc(b1-3)[Gal(b1-4)GlcNAc(b1-6)]Gal(b1-4)Glc
# Procedure, shortened: as §1
# [4] = biological target: Fuc(a1-2)[Gal(a1-3)]Gal
# Procedure, shortened: as §1
# [5] = biological target: Fuc(a1-2)[Gal(a1-3)]Gal(b1-4)[Fuc(a1-3)]Glc
# Procedure, shortened: as §1
# [6] = biological target: Fuc(a1-2)[GalNAc(a1-3)]Gal(b1-4)GlcNAc
# Procedure, shortened: as §1
# [7] = biological target: Fuc(a1-2)[GalNAc(a1-3)]Gal(b1-4)GlcNAc(b1-3)Gal(b1-4)GlcNAc
# Procedure, shortened: as §1
# [8] = biological target: Fuc(a1-3)[Gal(b1-4)]GlcNAc(b1-2)Man(a1-3)[Fuc(a1-3)[Gal(b1-4)]GlcNAc(b1-2)Man(a1-6)]Man(b1-4)GlcNAc(b1-4)GlcNAc
# Procedure, shortened: as §1
# [9] = biological target: Gal(a1-4)Gal(b1-4)GlcNAc(b1-2)Man(a1-3)[Gal(a1-4)Gal(b1-4)GlcNAc(b1-2)Man(a1-6)]Man(b1-4)GlcNAc(b1-4)GlcNAc
# Procedure, shortened: as §1
# [10] = biological target: Gal(b1-3)GlcNAc
# Procedure, shortened: as §1
# [11] = biological target: Gal(b1-3)GlcNAc(b1-3)Gal(b1-3)GlcNAc
# Procedure, shortened: as §1
# [12] = biological target: Gal(b1-3)GlcNAc(b1-3)Gal(b1-4)GlcNAc
# Procedure, shortened: as §1
# [13] = biological target: Gal(b1-3)[Fuc(a1-4)]GlcNAc(b1-3)Gal(b1-3)[Fuc(a1-4)]GlcNAc
# Procedure, shortened: as §1
# [14] = biological target: Gal(b1-4)GlcNAc(b1-2)Man(a1-6)[GlcNAc(b1-2)Man(a1-3)]Man(b1-4)GlcNAc(b1-4)GlcNAc
# Procedure, shortened: as §1
# [15] = biological target: Gal(b1-4)GlcNAc(b1-3)[Gal(b1-4)GlcNAc(b1-6)]GalNAc
# Procedure, shortened: as §1
# [16] = biological target: Gal6S(b1-3)GlcNAc
# Procedure, shortened: as §1
# [17] = biological target: GalNAc(a1-3)GalNAc(a1-3)Gal(a1-4)Gal(b1-4)GlcNAc
# Procedure, shortened: as §1
# [18] = biological target: Glc(b1-4)Glc
# Procedure, shortened: as §1
# [19] = biological target: GlcA(b1-3)Gal
# Procedure, shortened: as §1
# [20] = biological target: GlcNAc(a1-3)Gal(b1-4)GlcNAc
# Procedure, shortened: as §1
# [21] = biological target: GlcNAc(b1-2)Man(a1-3)[GlcNAc(b1-2)Man(a1-6)]Man(b1-4)GlcNAc(b1-4)GlcNAc
# Procedure, shortened: as §1
# [22] = biological target: GlcNAc(b1-2)Man(a1-3)[GlcNAc(b1-2)Man(a1-6)]Man(b1-4)GlcNAc(b1-4)[Fuc(a1-6)]GlcNAc
# Procedure, shortened: as §1
# [23] = biological target: GlcNAc(b1-2)Man(a1-3)[GlcNAc(b1-4)][GlcNAc(b1-2)Man(a1-6)]Man(b1-4)GlcNAc(b1-4)GlcNAc
# Procedure, shortened: as §1
# [24] = biological target: GlcNAc(b1-2)[GlcNAc(b1-6)]Man(a1-6)[GlcNAc(b1-2)Man(a1-3)]Man(b1-4)GlcNAc(b1-4)GlcNAc
# Procedure, shortened: as §1
# [25] = biological target: GlcNAc(b1-2)[GlcNAc(b1-6)]Man(a1-6)[GlcNAc(b1-2)Man(a1-3)][GlcNAc(b1-4)]Man(b1-4)GlcNAc(b1-4)GlcNAc
# Procedure, shortened: as §1
# [26] = biological target: GlcNAc(b1-3)Gal
# Procedure, shortened: as §1
# [27] = biological target: GlcNAc3Prop(b1-4)GlcNAc
# Procedure, shortened: as §1
# [28] = biological target: Man(a1-3)[Man(a1-6)]Man(a1-6)[Man(a1-3)]Man(b1-4)GlcNAc(b1-4)GlcNAc
# Procedure, shortened: as §1
# [29] = biological target: Neu5Ac(a2-3)Gal
# Procedure, shortened: as §1
# [30] = biological target: Neu5Ac(a2-3)Gal(b1-4)[Fuc(a1-3)]GlcNAc(b1-3)GalNAc
# Procedure, shortened: as §1
# [31] = biological target: Neu5Ac(a2-3)Gal(b1-4)[Fuc(a1-3)]GlcNAc(b1-6)[Neu5Ac(a2-3)Gal(b1-3)]GalNAc
# Procedure, shortened: as §1
# [32] = biological target: Neu5Ac(a2-6)Gal
# Procedure, shortened: as §1
# [33] = biological target: Neu5Ac(a2-6)Gal(b1-3)GlcNAc(b1-3)[Gal(b1-4)GlcNAc(b1-6)]Gal(b1-4)Glc
# Procedure, shortened: as §1
# [34] = biological target: Neu5Ac(a2-6)Gal(b1-4)GlcNAc(b1-2)Man(a1-6)[GlcNAc(b1-2)Man(a1-3)]Man(b1-4)GlcNAc(b1-4)GlcNAc
# Procedure, shortened: as §1
# [35] = biological target: Neu5Ac(a2-6)Gal(b1-4)GlcNAc(b1-3)Gal(b1-4)GlcNAc(b1-3)Gal(b1-4)GlcNAc
# Procedure, shortened: as §1
# [36] = biological target: Neu5Ac(a2-6)GalNAc(b1-4)GlcNAc
# Procedure, shortened: as §1
# [37] = biological target: Neu5Ac(a2-6)GlcNAc(b1-4)GlcNAc
# Procedure, shortened: as §1
# [38] = biological target: Neu5Ac(a2-8)Neu5Ac(a2-3)Gal(b1-4)Glc
# Procedure, shortened: as §1
# [39] = biological target: Neu5Ac9Ac(a2-6)Gal(b1-4)GlcNAc
# Procedure, shortened: as §1
# [40] = biological target: Neu5Gc(a2-3)Gal(b1-4)GlcNAc
# Procedure, shortened: as §1
binder,measurement,setting,value
B1,glycan array binding signal (z-score),[1],-0.18
same,glycan array binding signal (z-score),[2],-0.187
same,glycan array binding signal (z-score),[3],-0.188
same,glycan array binding signal (z-score),[4],-0.145
same,glycan array binding signal (z-score),[5],-0.124
same,glycan array binding signal (z-score),[6],-0.176
same,glycan array binding signal (z-score),[7],-0.185
same,glycan array binding signal (z-score),[8],-0.158
same,glycan array binding signal (z-score),[9],-0.18
same,glycan array binding signal (z-score),[10],-0.132
same,glycan array binding signal (z-score),[11],-0.18
same,glycan array binding signal (z-score),[12],-0.175
same,glycan array binding signal (z-score),[13],-0.172
same,glycan array binding signal (z-score),[14],4.08
same,glycan array binding signal (z-score),[15],-0.192
same,glycan array binding signal (z-score),[16],-0.188
same,glycan array binding signal (z-score),[17],-0.19
same,glycan array binding signal (z-score),[18],-0.17
same,glycan array binding signal (z-score),[19],-0.169
same,glycan array binding signal (z-score),[20],-0.14
same,glycan array binding signal (z-score),[21],6.38
same,glycan array binding signal (z-score),[22],5.47
same,glycan array binding signal (z-score),[23],7.84
same,glycan array binding signal (z-score),[24],4.99
same,glycan array binding signal (z-score),[25],7.22
same,glycan array binding signal (z-score),[26],-0.164
same,glycan array binding signal (z-score),[27],-0.168
same,glycan array binding signal (z-score),[28],-0.172
same,glycan array binding signal (z-score),[29],-0.148
same,glycan array binding signal (z-score),[30],-0.154
same,glycan array binding signal (z-score),[31],-0.181
same,glycan array binding signal (z-score),[32],-0.118
same,glycan array binding signal (z-score),[33],-0.187
same,glycan array binding signal (z-score),[34],4.19
same,glycan array binding signal (z-score),[35],-0.182
same,glycan array binding signal (z-score),[36],3.69
same,glycan array binding signal (z-score),[37],-0.18
same,glycan array binding signal (z-score),[38],-0.158
same,glycan array binding signal (z-score),[39],-0.16
same,glycan array binding signal (z-score),[40],-0.156
